# Whole data set: some 24,000 sequences, median “enrichment r” near 0.99, cut for the highest 2% near 3.7. What follows is part of a selection rich in the highest values, with near analogues and random picks from the rest.
# B1: chr1:66485854:66485855:+_ENSMUSG00000015222_ENSMUST00000077355|mus_mus|FALSE|FALSE (ssRNA)
# RNA: GGGAGUUCUACAGUCCGACGAUCCCUUUCAGAAUGUAUUGGAUAGCCUUCAGGCACAUGAAAGGUAAAAAUGCAAUUUAAAAAAUAAUAAUAAUACUCCAUGCAAAACAGAGCAGAGCGAAAAUAAUUGUCCGAUUGUAUCCACAACAGAGGAUUGAGCAUCA
# B2: 24503659_24515395_812_3pUTR_ENSG00000112294_ENST00000357578|human|control|control (ssRNA)
# RNA: GGGAGUUCUACAGUCCGACGAUCGCUCAGCCAGGGCCAGGGCGGAGAAGGGCGUGUCUUCGGCAGGCUUCACCACGACAGUACAGCCGGCUGCCAGGGCGGCCCCCACCUUCCGGGUGAUCAUGGCACUGGGGAAAUUCCACGCAACAGAGGAUUGAGCAUCA
# B3: 1087333_1088580_755_CDS_ENSG00000067064_ENST00000381344|human|control|control (ssRNA)
# RNA: GGGAGUUCUACAGUCCGACGAUCUACAUUCUUCCUCACCAACAAAAUGUAAUCAAUUUCAUGUUCACCCCAGAUACCAUCAGACUGAGCUUUGUAGUGAAUUCGUGUUAAAUAAUUAAUUUCUUCUGGAGGAACCUCUUCCAACAACAGAGGAUUGAGCAUCA
# B4: 113942580_113943501_80_5pUTR_ENSG00000119927_ENST00000348367|human|control|control (ssRNA)
# RNA: GGGAGUUCUACAGUCCGACGAUCAUAAAACUUCAGGACUCAGCUAUCAGUUUCGGGUGCAGAAUGUCCAUACAACAGGGGAGCCGCUGCUGCCCUAGCAGCUCCAGCUUCGGCUGCUGCAGAAGCCCGCACUUCCAGUCCCGGCAACAGAGGAUUGAGCAUCA
# B5: chr7:65419240:65419241:+_ENSG00000196715_ENST00000360768|hu_mus|motif|central (ssRNA)
# RNA: GGGAGUUCUACAGUCCGACGAUCGCUGGCCAUCAGUCUUCCUUAGGCUGCAGCUGUCGCUUCCAGGCCUCAUUCAAAUAAACGGGUCGUUUGUAAUUGAUGAUGAGGAGGAGGAAGUUCAGCACAUAUGUGGUGACGCAGAUGCAACAGAGGAUUGAGCAUCA
# B6: chr11:107358869:107358870:+_ENSMUSG00000020720_ENSMUST00000021063|mus_hu|FALSE|FALSE (ssRNA)
# RNA: GGGAGUUCUACAGUCCGACGAUCCUCUGGAAGUUGAUAAUUCCUGCUAAUCUGUCUACUUUAGCAAAGAUGGUCUUGUUAACUACUAGAUUUGAGAGAAAGGCUUCGGACUCAUCAACAGAUAGAUCCAGAAGCUGUGCCAUCCAACAGAGGAUUGAGCAUCA
# B7: chr3:55808730:55808731:-_ENSMUSG00000027799_ENSMUST00000029374|mus_mus|FALSE|FALSE (ssRNA)
# RNA: GGGAGUUCUACAGUCCGACGAUCUGACGUCGUAUGAAUUCUGAAGUCUUUCUCUUCCAUUAUGCUUGAUGUGCACGUUAACUCUACACUCGCAGUCAUGUGAGCAAGCAACCCAAGAUCAUCACUGACACCAAGAUGUACUUGCAACAGAGGAUUGAGCAUCA
# B8: 75313438_75313660_4053_CDS_ENSMUSG00000020850_ENSMUST00000102510|mouse|control|control (ssRNA)
# RNA: GGGAGUUCUACAGUCCGACGAUCCUUGGACCACCUGAGGUCAGACUGGGGGAUAAGCACAUGGCCCAUCGAGAGCAUGCCAAGCCCACCCAGCUCCUUAGGGGUGUAGAAUACAACAGGCGGGAACCGGCUAGGCAUCUUGGACAACAGAGGAUUGAGCAUCA
# B9: 207631549_207631669_399_CDS_ENSG00000118246_ENST00000403094|human|control|control (ssRNA)
# RNA: GGGAGUUCUACAGUCCGACGAUCAAAAAUGAAUGCAUCCUGAAAGAGAUAUCUAAUGAUAUCAGUUGAUUGCAUUCUGUUAUGAAAGUUAUUUAAAAUGUUCCAGUUUGAAUGAACUAUUUUUGGUUUGCAAAGUCCCAAACACAACAGAGGAUUGAGCAUCA
# B10: chr4:125586161:125586162:-_ENSG00000151458_ENST00000504087|hu_mus|FALSE|FALSE (ssRNA)
# RNA: GGGAGUUCUACAGUCCGACGAUCCACGACGUCCUAAACAGUUGAUUUACAAAAUUUAAAUAUUUGAAUUUCAAAAAUAGCCAUUUAUUAUUAUUUUUUUAUUUGUGGGACCGUUUCUUAUCUUUGUAAUAGAGAAGUCAUUGUCAACAGAGGAUUGAGCAUCA
# B11: chr4:95690885:95690886:+_ENSMUSG00000028572_ENSMUST00000156910|mus_mus|mus_mus_mus_hu_False|78_98 (ssRNA)
# RNA: GGGAGUUCUACAGUCCGACGAUCUUUAGAAAAUGUUAAUGUUAAAUCUAAAAUAUUGUAAUUUUAAUAUUUUAUUUUACCAGAAGUCACAGGCAAGCAGACACUACAAGAAUAUAUGAAAAUGAAACUCAACAAUAUAACUGUCAACAGAGGAUUGAGCAUCA
# B12: chr10:123500321:123500322:-_ENSG00000107669_ENST00000369043|hu_hu|motif|central (ssRNA)
# RNA: GGGAGUUCUACAGUCCGACGAUCACGUUAAGAAACUACACACAACAAAUAUUUGCAAAAUGAAUGAAAAAUAGGAUAAAGCGGUUUAAAAGUCAACAUAGUAAUAUUUAUCUAAAUAAUUUUAAUCAAAUGUACAACAUAUUUCAACAGAGGAUUGAGCAUCA
# B13: chr19:15271055:15271056:-_ENSG00000074181_ENST00000263388|hu_hu|FALSE|FALSE (ssRNA)
# RNA: GGGAGUUCUACAGUCCGACGAUCCAUAUAUAUAUUUUGUAAAAAAUAAUAAUAAUAAGUUUGUUUAAAUGAAUUUGUUUCUAUACAAAAUGUAAAAAAAAAAAGAAAAAUAAAAAUAAUAAUAAUUCAUUCAUGUCAGAGUGUCAACAGAGGAUUGAGCAUCA
# B14: chr6:117881578:117881579:-_ENSG00000047932_ENST00000052569|hu_mus|FALSE|FALSE (ssRNA)
# RNA: GGGAGUUCUACAGUCCGACGAUCCUUUAAUGUAGAAUAUGUCAUUUUUAUUUACAGGCUAAUUAAGAAUAUGAAACUCAACUAGAUAUAAUACAAUUAUCAUAAAUCCCCUUAUAUGUAAAUUAAUAUAUUUUUUGUUUUAAACAACAGAGGAUUGAGCAUCA
# B15: chr19:46159329:46159330:+_ENSMUSG00000015176_ENSMUST00000165017|mus_hu|FALSE|FALSE (ssRNA)
# RNA: GGGAGUUCUACAGUCCGACGAUCGGUCAAGUUGUCAAAAAAUGUCUUUCAACAGUAGAAAAGUUUGCUUUCAAAUUAAAAAACAAAGCACGUAUUGCAAACAUCGUGUAAUGAUAAAAUUACAGAAAAAAAUAUAUUCAGAAUCAACAGAGGAUUGAGCAUCA
# B16: chr19:53454881:53454882:-_ENSMUSG00000025024_ENSMUST00000025997|mus_mus|motif|central (ssRNA)
# RNA: GGGAGUUCUACAGUCCGACGAUCGUUUCAUUCUACCAAAGCCAAACAAUGACAACAAUGUAUCUUCCUUACUCAGCAUCGGAGCAAUCAGUUACCUUUAGAAAAAUACAAGGAUAAAAAGGAGAGUGUAAAGUAAAGCCCUGCCAACAGAGGAUUGAGCAUCA
# B17: 186301657_186302230_1024_CDS_ENSG00000090520_ENST00000265028|human|control|control (ssRNA)
# RNA: GGGAGUUCUACAGUCCGACGAUCGGAAAUAUGUACCUUGUGACCAUCCAAGUGAGUAAUAUCCAUCUCAAAGCCAACCAGUGACUCAACUAAUGAGAUUGUCACAUUUGUGUACAAAUCAUCUCCUCUCCUUUCAAAUAUUGGCAACAGAGGAUUGAGCAUCA
# B18: 12963335_12971236_673_CDS_ENSG00000085415_ENST00000262124|human|control|control (ssRNA)
# RNA: GGGAGUUCUACAGUCCGACGAUCAUAUUCAAAAAUCUGAACCUUGGCCAUUGCGUUGGGGCUACUGUCAUCACUUCCUACGGCGAUCAUGGGGGAAUGAGCACGAGAGCUUGAAGGGUUCCAAGAAAUACAACUACAGCUUAGCAACAGAGGAUUGAGCAUCA
# B19: chr1:154966221:154966222:+_ENSMUSG00000042751_ENSMUST00000043313|mus_mus|FALSE|FALSE (ssRNA)
# RNA: GGGAGUUCUACAGUCCGACGAUCUGCAACUCGAAUGCAGUUUUUAUUGAGUUGACUUCCAUAAAGCAAAUCUCACUCUUAAAUUAGCAGAUAUGAUUUUUUAAAAAAUUAAAAAAAAAAAAGCUUCCUCCUCCCCAUUCCAACCAACAGAGGAUUGAGCAUCA
# B20: chr16:67134085:67134086:+_ENSG00000067955_ENST00000412916|hu_hu|FALSE|FALSE (ssRNA)
# RNA: GGGAGUUCUACAGUCCGACGAUCCUGAAUUGACUGUGUCAGUUUUUCACCCUUUAAAAUAAUGCCAUUUAAUGAUAAAAUACAUUUUUCAAAAAUUCAGAAAUGUAGUAACAUUUAAUAAAUGUGACCAUGAAAAAUAUUUGUCAACAGAGGAUUGAGCAUCA
# B21: chr16:67134085:67134086:+_ENSG00000067955_ENST00000412916|hu_mus|FALSE|FALSE (ssRNA)
# RNA: GGGAGUUCUACAGUCCGACGAUCGAAUUGACCAUGUCAGUUUUUAAAAUUUUCUAAAAUAAUGCCAUUUUAUGAUAAAAUACAUUUUUGCAAAAAUUCAGAAAUGUAGUAACAUUUAAUGAAUACGACCACGGAAAGUAUUGUCAACAGAGGAUUGAGCAUCA
# B22: chr5:6374476:6374477:-_ENSG00000133398_ENST00000255764|hu_mus|FALSE|FALSE (ssRNA)
# RNA: GGGAGUUCUACAGUCCGACGAUCUAGGCUUUUAAAUUUCUUCAUUGUGUCGAUCUUGCCCUUGACUUGCUCGUUUUUAGCUAGAGCCCUCUCCAGGCAUUCUUUGGUGUAGAGCUGGGGAUUCCGACCUUGAUCAAUGUAUUCCAACAGAGGAUUGAGCAUCA
# Biological target: T1, UNK ZnF1-3 (human, UniProt Q9C0B0 31-174)
# T1 sequence: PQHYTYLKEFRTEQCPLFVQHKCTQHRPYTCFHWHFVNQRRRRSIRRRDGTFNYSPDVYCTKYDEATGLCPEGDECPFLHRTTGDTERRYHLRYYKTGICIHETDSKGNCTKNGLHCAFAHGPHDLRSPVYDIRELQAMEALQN
# Test: nsRBNS (natural sequence RNA bind-n-seq); RBNS binding buffer (assumed for nsRBNS): 25 mM Tris pH 7.5, 150 mM KCl, 3 mM MgCl2, 0.01% Triton X-100, 500 ug/ml BSA, 20 U/ml SUPERase-In, 4 C; UNK is unkempt and MSI1 is Musashi-1; names of the RNAs are library labels; protein concentration not given here; high values mean tight binding
row,Binder,binding signal [enrichment R]
1,B1,5.46
2,B2,1.27
3,B3,3.42
4,B4,1.22
5,B5,1.01
6,B6,3.65
7,B7,0.64
8,B8,0.919
9,B9,0.397
10,B10,3.35
11,B11,3.29
12,B12,6.73
13,B13,9.9
14,B14,4.33
15,B15,6.25
16,B16,1.52
17,B17,0.986
18,B18,2.14
19,B19,3.32
20,B20,0.889
21,B21,4.09
22,B22,0.465

# Reference: article PMC12136788
